Experimental findings from PubChem BioAssay (EPA / NIEHS) are described below.

Inconclusive results are not listed. Some structures have more than one record in an assay (separate samples or runs), and their calls can disagree. The source made the active and inactive calls. How the source made its calls, unless noted: active means hit-call score of the fitted dose curve at least 0.9, where 1 is the maximum; inconclusive means response in the unintended direction; inactive means score below 0.9.

The nature of assay [1]: ATG_TGFb_CIS: Attagene CIS-FACTORIAL HepG2 Assay for human Transforming Growth Factor (TGF) (AID 2282967; active means hit-call score of the fitted dose curve at least 0.9, where 1 is the maximum; inactive means score below 0.9). The following applies: HepG2 Attagene CIS TGFb reporter, mRNA transcription; actives raise or lower the signal. A digest of the protocol: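 HepG2 cells transiently transfected with cis-promoter-driven multiple reporter units measure endogenous TF activity; reporter mRNA quantified at 24 h by RT-PCR, FAM labeling, HpaI digestion and capillary electrophoresis. Bidirectional fit vs DMSO.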

In assay [2] the target is Nuclear receptor subfamily 1 group I member 3 (Homo sapiens) (UniProt Q14994). Kind of assay: ATG_CAR_TRANS: Attagene TRANS-FACTORIAL HepG2 Assay for human Constitutive Androstane Receptor (CAR) (AID 2282969).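 Further: activators raise reporter mRNA above DMSO so AC50 marks induction.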 The following applies: HepG2 Attagene TRANS-FACTORIAL CAR reporter. A digest of the protocol: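 Transiently transfected HepG2, multiplex TRANS reporters (CAR-Gal4 chimera driving GAL4-UAS reporter). 24 h dosing. Readout: reporter transcript by RT-PCR + capillary electrophoresis, fluorescence intensity; positive direction vs DMSO.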

For assay [3], the target named is Steroid hormone receptor ERR1 (Homo sapiens) (UniProt P11474). As to the kind of experiment: ATG_ERRa_TRANS: Attagene TRANS-FACTORIAL HepG2 Assay for human Estrogen-Related Receptor alpha (ERRa) (AID 2282971). The following applies: HepG2 Attagene TRANS reporter, ERRa transactivation. A digest of the protocol: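 HepG2 cells transiently transfected with multiplexed GAL4-UAS reporter units reading chimeric ERRa-Gal4 activity; 24 h compound exposure. Reporter mRNA measured by RT-PCR, 6-FAM labelling, HpaI digest and capillary electrophoresis; gain of signal fitted versus DMSO baseline.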

For assay [4], the target named is X-box-binding protein 1 (Homo sapiens) (UniProt P17861). Kind of assay: ATG_Xbp1_CIS: Attagene CIS-FACTORIAL HepG2 Assay for human X-box Binding Protein 1 (XBP1) (AID 2282972; active means hit-call score of the fitted dose curve at least 0.9, where 1 is the maximum; inactive means score below 0.9). The following applies: HepG2 XBP1 cis-element reporter, Attagene multiplex; actives raise or lower the signal. A digest of the protocol: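 Read-out: fluorescent reporter mRNA fragments resolved by capillary electrophoresis after RT-PCR. Human HepG2 liver cells carried transfected cis-promoter reporter units and were exposed to chemicals for 24 hours. Gain or loss of signal fitted relative to DMSO baseline.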

Assay [5] is described as follows: ATG_M_19_TRANS: Attagene TRANS-FACTORIAL HepG2 Assay for M19 Transcription Factor (Internal Marker) (AID 2282974). The following applies: HepG2 Attagene TRANS-FACTORIAL M19 internal marker reporter. An outline of the steps:
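HepG2 cells transiently transfected with multiple GAL4-UAS reporter transcription units were exposed to chemicals for 24 h. Reporter mRNA was read by RT-PCR, 6-FAM primer extension, HpaI digestion and capillary electrophoresis; gain of signal fitted relative to DMSO.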

Assay [6] in a line: ATG_Hpa5_TRANS: Attagene TRANS-FACTORIAL HepG2 Assay for human GAL4-Hpa5 Hepatocyte Transcription Factor Basal Promoter (AID 2282975).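 Further: hits are increases in reporter mRNA over DMSO baseline.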 The following applies: HepG2 Attagene GAL4-Hpa5 transcription reporter. An outline of the steps: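 Gain-of-signal versus DMSO is fitted for reporter mRNA quantified by RT-PCR and capillary electrophoresis after 24 h exposure. This endpoint is an internal background marker in transiently transfected HepG2 cells carrying GAL4-UAS reporter units.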

Assay [7] can be described thus: ATG_VDRE_CIS: Attagene CIS-FACTORIAL HepG2 Assay for human Vitamin D Receptor Element (VDRE) (AID 2282968; active means hit-call score of the fitted dose curve at least 0.9, where 1 is the maximum; inactive means score below 0.9). The following applies: HepG2 VDRE cis-reporter transcription, actives raise or lower the signal. An outline of the steps: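 Compounds were applied for 24 h to HepG2 cells transfected with promoter-regulated reporter units. Total RNA was reverse-transcribed, and reporter amplicons were fluorescently labelled and sized by capillary electrophoresis.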

The target in assay [8] is Androgen receptor (Homo sapiens) (UniProt P10275). Kind of assay: ATG_AR_TRANS: Attagene TRANS-FACTORIAL HepG2 Assay for human Androgen Receptor (AR) (AID 2282973). The following applies: HepG2 Attagene TRANS-FACTORIAL AR reporter transcription. A digest of the protocol: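 HepG2 cells transiently transfected with multiplexed GAL4-UAS reporter units and chimeric NR-Gal4 fusion; 24 h compound exposure. Reporter mRNA measured by RT-PCR, 6-FAM labelling, HpaI digestion and capillary electrophoresis; gain-of-signal fitted relative to DMSO baseline.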

A short description of assay [9]: ATG_GAL4_TRANS: Attagene TRANS-FACTORIAL HepG2 Assay for GAL4 (Internal Marker) (AID 2282976). The following applies: HepG2 Attagene TRANS GAL4 internal marker reporter. An outline of the steps:
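HepG2 cells transiently transfected with multiplexed GAL4-UAS reporter constructs were dosed for 24 h. Reporter mRNA was measured by RT-PCR, 6-FAM primer extension, HpaI digestion and capillary electrophoresis, and gain of signal was fitted relative to DMSO.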

The target in assay [10] is Estrogen receptor (Homo sapiens) (UniProt P03372). As to the kind of experiment: ATG_ERa_TRANS: Attagene TRANS-FACTORIAL HepG2 Assay for human Estrogen Receptor alpha (ERa) (AID 2282970). The following applies: HepG2 Attagene TRANS ERa GAL4 reporter, mRNA. A digest of the protocol: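 One of 30 multiplexed endpoints from a HepG2 TRANS system, this one reports ERa-Gal4-driven reporter mRNA. Transcripts were quantified 24 hours post-dosing by fluorescent RT-PCR and capillary electrophoresis, with activity scored as induction over DMSO.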
Estrogen receptor (Homo sapiens), sequence (P03372 whole entry, looked up, the tested form may be a part): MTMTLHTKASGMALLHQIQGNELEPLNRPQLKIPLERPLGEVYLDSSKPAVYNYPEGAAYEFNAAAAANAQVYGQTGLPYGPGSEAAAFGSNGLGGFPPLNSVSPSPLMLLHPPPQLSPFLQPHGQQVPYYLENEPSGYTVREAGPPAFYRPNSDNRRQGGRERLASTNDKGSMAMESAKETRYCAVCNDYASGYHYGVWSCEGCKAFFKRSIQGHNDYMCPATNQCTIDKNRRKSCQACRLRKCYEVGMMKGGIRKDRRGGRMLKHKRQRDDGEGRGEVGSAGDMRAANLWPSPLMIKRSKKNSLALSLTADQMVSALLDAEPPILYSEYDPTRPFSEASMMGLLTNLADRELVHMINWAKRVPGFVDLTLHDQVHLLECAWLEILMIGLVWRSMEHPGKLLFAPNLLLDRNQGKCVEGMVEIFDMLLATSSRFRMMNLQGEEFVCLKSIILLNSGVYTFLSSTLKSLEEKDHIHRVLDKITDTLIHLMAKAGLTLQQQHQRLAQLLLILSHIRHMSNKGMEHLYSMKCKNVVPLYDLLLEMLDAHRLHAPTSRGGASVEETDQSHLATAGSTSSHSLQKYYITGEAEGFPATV

X-box-binding protein 1 (Homo sapiens), sequence (P17861 whole entry, looked up, the tested form may be a part): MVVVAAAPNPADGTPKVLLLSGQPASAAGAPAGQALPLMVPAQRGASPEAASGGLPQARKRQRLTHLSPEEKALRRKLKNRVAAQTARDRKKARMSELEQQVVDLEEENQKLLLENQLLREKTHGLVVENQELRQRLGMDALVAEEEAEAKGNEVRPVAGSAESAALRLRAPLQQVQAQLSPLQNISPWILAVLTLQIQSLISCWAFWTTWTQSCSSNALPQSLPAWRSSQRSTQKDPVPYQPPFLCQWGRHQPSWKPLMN
Steroid hormone receptor ERR1 (Homo sapiens), sequence (P11474 whole entry, looked up, the tested form may be a part): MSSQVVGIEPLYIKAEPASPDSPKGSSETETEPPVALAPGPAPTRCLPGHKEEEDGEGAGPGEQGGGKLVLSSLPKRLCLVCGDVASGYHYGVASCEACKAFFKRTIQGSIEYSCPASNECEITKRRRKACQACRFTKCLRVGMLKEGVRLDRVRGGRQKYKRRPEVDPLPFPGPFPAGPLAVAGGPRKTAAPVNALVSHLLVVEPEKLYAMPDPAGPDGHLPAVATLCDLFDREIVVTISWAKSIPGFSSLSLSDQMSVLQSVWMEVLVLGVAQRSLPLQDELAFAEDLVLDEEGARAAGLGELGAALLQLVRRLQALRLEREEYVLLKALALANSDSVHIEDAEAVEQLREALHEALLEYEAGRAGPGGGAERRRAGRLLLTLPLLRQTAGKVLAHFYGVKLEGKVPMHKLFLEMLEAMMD
Androgen receptor (Homo sapiens), sequence (P10275 whole entry, looked up, the tested form may be a part): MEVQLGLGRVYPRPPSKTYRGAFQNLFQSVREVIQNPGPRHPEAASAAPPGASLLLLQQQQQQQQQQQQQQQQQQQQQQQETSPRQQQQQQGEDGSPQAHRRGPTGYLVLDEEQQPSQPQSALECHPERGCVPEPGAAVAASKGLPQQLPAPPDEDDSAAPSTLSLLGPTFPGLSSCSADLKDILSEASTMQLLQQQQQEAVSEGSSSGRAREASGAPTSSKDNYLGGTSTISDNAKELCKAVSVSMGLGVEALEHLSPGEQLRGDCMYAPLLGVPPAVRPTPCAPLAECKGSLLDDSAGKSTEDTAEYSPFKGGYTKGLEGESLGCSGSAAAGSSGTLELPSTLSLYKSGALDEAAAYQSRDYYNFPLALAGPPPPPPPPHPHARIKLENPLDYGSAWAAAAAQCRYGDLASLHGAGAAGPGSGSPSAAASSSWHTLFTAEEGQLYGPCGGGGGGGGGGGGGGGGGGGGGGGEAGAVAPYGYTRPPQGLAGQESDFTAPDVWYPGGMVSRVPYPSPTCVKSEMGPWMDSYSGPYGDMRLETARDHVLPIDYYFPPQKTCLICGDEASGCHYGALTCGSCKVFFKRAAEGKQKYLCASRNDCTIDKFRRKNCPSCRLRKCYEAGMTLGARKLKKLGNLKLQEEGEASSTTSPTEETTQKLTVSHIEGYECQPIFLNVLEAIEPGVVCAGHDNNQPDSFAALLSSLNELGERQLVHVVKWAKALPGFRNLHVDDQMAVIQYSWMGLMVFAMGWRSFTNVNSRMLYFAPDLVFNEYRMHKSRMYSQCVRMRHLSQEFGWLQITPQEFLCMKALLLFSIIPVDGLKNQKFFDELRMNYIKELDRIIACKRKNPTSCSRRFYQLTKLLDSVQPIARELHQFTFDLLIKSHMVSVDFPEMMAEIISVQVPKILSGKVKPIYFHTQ
Nuclear receptor subfamily 1 group I member 3 (Homo sapiens), sequence (Q14994 whole entry, looked up, the tested form may be a part): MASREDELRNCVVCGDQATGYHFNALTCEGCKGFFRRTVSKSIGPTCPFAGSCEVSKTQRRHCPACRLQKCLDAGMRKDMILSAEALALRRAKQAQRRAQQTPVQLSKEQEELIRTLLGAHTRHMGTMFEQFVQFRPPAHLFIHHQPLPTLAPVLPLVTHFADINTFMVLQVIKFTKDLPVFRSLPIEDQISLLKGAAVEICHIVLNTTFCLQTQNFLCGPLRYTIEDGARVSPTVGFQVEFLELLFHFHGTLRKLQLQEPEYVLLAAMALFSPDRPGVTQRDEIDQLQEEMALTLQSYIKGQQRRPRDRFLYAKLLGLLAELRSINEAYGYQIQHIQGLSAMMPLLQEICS

For the compound `CCC(CC)Nc1c([N+](=O)[O-])cc(C)c(C)c1[N+](=O)[O-]`, the outcome in assay [1], in [2], in assay [3], in assay [4], in [5] and in assay [6] was inactive.
Consider `COc1ccc(C(=CC(=O)N2CCOCC2)c2ccc(Cl)cc2)cc1OC`, for which the compound was called inactive in [1], in assay [3], in [4], in assay [8], in assay [5] and in assay [6]. The compound was called inactive in [9]. Further, the AC50 in [7] was 11.4 µM (active).
As to `FC(F)C(F)(F)OCC(Cn1cncn1)c1ccc(Cl)cc1Cl` (configuration not stated), the call in assay [1] and in assay [5] was inactive. Besides, the figures for the AC50 in assay [7] and in assay [4] were 37.3 µM (active) and 75.8 µM (active), respectively.
As for `CC1(C(=O)Nc2ccc(O)c(Cl)c2Cl)CCCCC1`, the compound was called inactive in assay [1], in [2] and in [4].
For `Cc1cc(C2CC2)nc(Nc2ccccc2)n1`, the AC50 in [1] was 50 µM (active); in assay [4], 31.6 µM (active). Further, the compound was classed as inactive in assay [2] and in assay [10].
With `N#CSCSC#N`, the compound was classed as inactive in assay [1], in [7], in assay [2], in assay [3], in assay [4] and in [8]. For the same compound, the compound was called inactive in assay [5] and in assay [6].
Consider `C=C(C)[C@H]1Cc2c(ccc3c2O[C@@H]2COc4cc(OC)c(OC)cc4[C@@H]2C3=O)O1`, for which the result in assay [1], in assay [2] and in [3] was inactive. The concentration at half-maximal activity (AC50) in [4] was 0.0204 µM (active).
As for `CCCCN(CC)c1c([N+](=O)[O-])cc(C(F)(F)F)cc1[N+](=O)[O-]`, the outcome in assay [1], in assay [2], in [3], in assay [4] and in [6] was inactive. In [7], the AC50 is 13.3 µM (active).
With `CCOP(=S)(Oc1cnc(C(C)(C)C)nc1)OC(C)C` (configuration not stated), in assay [1], the AC50 is 86.9 µM (active). Moreover, the call in assay [2], in [3] and in [4] was inactive.
As to `CON=C(C(=O)OC)c1ccccc1CON=C(C)c1cccc(C(F)(F)F)c1`, the result in [1], in [2], in assay [4], in [5] and in assay [6] was inactive. In assay [7], the AC50 is 11.1 µM (active).
As to `CC(Oc1cccc(Cl)c1)C(=O)O` (configuration not stated), the outcome in assay [1], in assay [7], in assay [4], in assay [5] and in [6] was inactive.
Turning to `CCc1cccc(CC)c1N(COC)C(=O)CCl`, the call in assay [1], in assay [10], in assay [4], in [8] and in assay [5] was inactive. Also, the AC50 in [7] was 7.75 µM (active).
Regarding `COP(=O)(OC)SCn1c(=O)oc2cc(Cl)cnc21`, the call in [1], in [2], in assay [10], in [3], in [4] and in assay [8] was inactive. For the same compound, the call in assay [5] and in [6] was inactive.
Consider `COc1cc(OC)nc(Sc2cccc(Cl)c2C(=O)O)n1`, for which the call in [1], in assay [7], in assay [2], in assay [3] and in [4] was inactive.
As to `CCc1cccc(C)c1N(C(=O)CCl)C(C)COC` (configuration not stated), the result in assay [1], in assay [2], in [4] and in assay [5] was inactive.
For `CCOP(=S)(OCC)Oc1ccc2c(C)c(Cl)c(=O)oc2c1`, the call in assay [1], in assay [2], in assay [3], in [4] and in assay [5] was inactive.
For `O=[N+]([O-])c1cc(C(F)(F)F)c(Cl)c([N+](=O)[O-])c1Nc1ncc(C(F)(F)F)cc1Cl`, the AC50 in assay [1] was 2.2 µM (active). The outcome in assay [1], in assay [7], in assay [2], in assay [10], in assay [4] and in [5] was inactive. The compound was classed as inactive in assay [6] and in assay [9].
`COP(=O)(OC)OC(Br)C(Cl)(Cl)Br` (configuration not stated): the compound was called inactive in [1], in [7], in assay [4] and in assay [5].
In the case of `CSc1nc(NC(C)C)nc(NC(C)C)n1`, the call in [1], in assay [2], in [10], in assay [3], in assay [4] and in assay [5] was inactive. The result in assay [6] was inactive. For the same compound, in assay [7], the AC50 is 10.3 µM (active).
Regarding `CCOP(=S)(OCC)Oc1ccc([N+](=O)[O-])cc1`, the call in assay [1], in assay [2] and in assay [4] was inactive.
For `Nc1c(Cl)cc([N+](=O)[O-])cc1Cl`, the AC50 in assay [1] is 70.8 µM (active); in assay [10], 50 µM (active); in assay [4], 50 µM (active). The result in [2], in assay [3], in assay [5] and in assay [6] was inactive.
Turning to `CC1=NNC(=O)N(/N=C/c2cccnc2)C1`, the compound was called inactive in [1], in [7] and in assay [4].
Take `CCOC(=O)COc1cc(-c2nn(C)c(OC(F)F)c2Cl)c(F)cc1Cl`: the call in [1], in assay [7], in assay [3], in [4], in assay [5] and in assay [6] was inactive.
For the compound `S=C1NCCN1`, the call in [1], in [7] and in assay [4] was inactive.
Take `Cc1ccn2nc(S(=O)(=O)Nc3c(F)cccc3F)nc2n1`: the outcome in [1], in assay [7], in assay [2] and in [4] was inactive.
Regarding `CC[C@H](C)[C@H]1O[C@]2(C=C[C@@H]1C)C[C@@H]1C[C@@H](C/C=C(\C)[C@@H](O[C@H]3C[C@H](OC)[C@@H](O[C@H]4C[C@H](OC)[C@@H](NC)[C@H](C)O4)[C@H](C)O3)[C@@H](C)/C=C/C=C3\CO[C@@H]4[C@H](O)C(C)=C[C@@H](C(=O)O1)[C@]34O)O2`, the call in [1], in [2], in assay [10], in assay [4], in [5] and in assay [6] was inactive.
Regarding `O=c1ccc(=O)[nH][nH]1`, the result in assay [1], in assay [7], in [3], in [4], in [8] and in assay [5] was inactive. Besides, in assay [6], the compound was called inactive.
On to `CCOP(=O)(NC(C)C)Oc1ccc(SC)c(C)c1` (configuration not stated), for which the compound was called inactive in [1], in [2], in [4], in assay [8], in [5] and in assay [6]. Moreover, the outcome in [9] was inactive.
As for `CCCOc1nn(C(=O)NS(=O)(=O)c2ccccc2C(=O)OC)c(=O)n1C`, the compound was classed as inactive in assay [1], in assay [2], in [4] and in [5].
